# The panel holds about 83,000 compounds, 20% with a hit somewhere; the sample as a whole holds those more often.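 Values shown are percent growth following 48 h exposure of cells in 96-well plates to a single concentration of compound; below 10 was considered active.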 A number with no mark means an inactive call. Active and inactive are the calls of the source.
# Test system: HCT-15 colon
# Assay: NCI-60 one-dose screen, 48 h (100 = growth as untreated, 0 = no growth, -100 = all killed)
# Details: 10 µM unless noted
# Procedure: Growth inhibition of the HCT-15 human tumor cell line is measured as a screen for anti-cancer activity. Cells are grown in 96 well plates and exposed to the test compound for 48 hours. Compounds are tested at a single concentration, which is 10^-5 M for most compounds. The reported endpoint is percent growth (GI% or GIPRCNT), where numbers from 0 - 100% represent growth inhibition, and numbers from -100% - 0 represent cell death. For example, a value of 40 represents 60% growth inhibition. A value of 0 means no net growth occurred over the course of the experiment. A value of -40 indicates 40% of cells at the beginning of the experiment died by the end of the experiment. A value of -100 means all cells are dead at the end of the experiment.
# NCI-60 Human Tumor Cell Lines Screen was performed using the standard one-dose NCI protocol, which is described in more detail at https://dtp.cancer.gov/discovery_development/nci-60/default.htm.
# Compounds with GIPRCNT values below 10 were considered active. Activity score was based on GIPRCNT using the following formula: […]
# Score is 0 for GIPRCNT values of 100 or above, 50 for GIPRCNT values of 0, and 100 for GIPRCNT values of -100.
row,Compound,growth
1,Cc1ccc(C(=O)Cc2ccccc2)c(O)c1,102%
2,[N-]=[N+]=NCc1ncc(-c2ccc(C(F)(F)F)cc2)c(NC2CCCCCC2)n1,80.2% [50 µM]
3,N#Cc1c(-c2ccccc2)cc(-c2ccccc2)n(CCCC(=O)O)c1=O,92.9%
4,CCCCc1ccc(C(N)=O)nc1,94.1%
5,Cc1cn(C(C=O)OC(C=O)CO)c(=O)[nH]c1=O (stereo not given),102%
6,COc1cccc2c1C(=O)c1c(O)c3c(c(O)c1C2=O)C[C@@](O)(C(C)=O)C[C@@H]3O[C@H]1C[C@H](N)[C@H](O)[C@H](C)O1,7.88% (active)
7,COc1ccc2c(c1)C(=Nc1cc(OC)c(OC)c(OC)c1)C(=O)N2,100%
8,O=c1ncc(-c2ccc(C(F)(F)F)cc2)c(NC2CCCCCC2)[nH]1,103%
9,C[C@H]1O[C@@H](O[C@H]2[C@@H](O)C[C@H](O[C@H]3[C@@H](O)C[C@H](O[C@H]4CC[C@]5(C)C6C[C@@H](O)[C@]7(C)[C@@H](C8=CC(=O)OC8)CC[C@]7(O)C6CC[C@@H]5C4)O[C@@H]3C)O[C@@H]2C)C[C@H](O)[C@@H]1O (stereo not given in full),-94.9% (active)
10,CC(C)CNc1nc(N=[N+]=[N-])nc(NCC(C)C)n1,54% [100 µM]
11,NC(=O)c1cc(Cl)ccc1NC(=O)c1ccccc1-c1ccccc1,27.9%
12,O=C(COc1cccc(/C=C2\Oc3ccc4ccccc4c3C2=O)c1)c1ccc([N+](=O)[O-])cc1,89.5%
13,Cc1cc(C(=O)Nc2ccc3cc(CN4CCOCC4)ccc3n2)c(C)n1-c1ccccc1,40.4%
14,COc1cc(NC(C)CCCN)c2nc(C)ccc2c1Oc1ccc(F)cc1 (stereo not given),71.2%
15,FCc1ncc(-c2ccc(C(F)(F)F)cc2)c(NC2CCCCCC2)n1,9.18% [100 µM] (active)
16,C1CCC(C(CC2CCCCN2)C2CCCCC2)CC1 (stereo not given),25%
17,COc1cc(/C=C/c2cc(/C=C/c3ccc(O)c(OC)c3)n(C(=O)c3ccc(Cl)cc3)n2)ccc1O,14.1%
18,COc1cc(/C=C/C(=O)c2c(C)n([O-])c3ccc(Cl)cc3[n+]2=O)cc(OC)c1OC,59%
19,CCN(CC)c1ccc(N=C2C=CC(=O)C=C2NC(C)=O)cc1,90.3%
20,Cc1cc(=O)[nH]c(/C(=N/Nc2ccccc2)C(=O)c2ccc(Cl)cc2)n1,112%

row,Compound,growth
1,O=C1NCCc2c1noc2-c1ccccc1,106%
2,O=C(Nc1cccc(Cl)c1)Nc1cccc(Cl)c1,60.9%
3,O=C(COc1ccc(/C=C2\Oc3ccc4ccccc4c3C2=O)cc1)c1ccc([N+](=O)[O-])cc1,88.4%
4,COc1ccc(NC(=O)c2ccc(-c3ccccc3)cc2)c(C(N)=O)c1,97.1%
5,COc1ccc(Cl)cc1Nc1nc(C(F)(F)F)ccc1C(=O)N/N=C/c1c(Cl)cccc1Cl,30.6%
6,COc1ccc(NC(=O)c2ccccc2-c2ccccc2)c(C(N)=O)c1,32.8%
7,CC1CN(/N=C/c2ccc([N+](=O)[O-])o2)C(=N)O1 (stereo not given),97.8%
8,OCc1n(Cc2ccc3ccccc3c2)cc[n+]1Cc1ccc2ccccc2c1,100%
9,O=C(c1ccccc1)c1ccc(Oc2ccc([N+](=O)[O-])cc2[N+](=O)[O-])cc1,2.7% (active)
10,Nc1ccccc1C#Cc1ccccc1C#Cc1ccc(OCCCCCCOc2ccc(C#Cc3ccccc3C#Cc3ccccc3N)cc2)cc1,106%
11,COc1cc2c(cc1OC)C(=O)/C(=C/c1cccc(OCC(=O)c3ccccc3)c1)C2,83.4%
12,CC(=O)c1nn(-c2ccccc2)c(=Nc2ccccc2)cc1C,93.9%
13,O=C(Nc1ccc(Cl)cc1)Nc1nc2ccc(OC(F)(F)F)cc2o1,77.5%
14,CCN(CC)CCCCCCCNc1c2ccc(Cl)cc2nc2ccc(OC)cc12,-5.62% (active)
15,CC(C)CC1NC(=O)C(CCCN)NC(=O)C(C(C)C)NC(=O)C2CCCN2C(=O)C(Cc2ccccc2)NC(=O)C(CC(C)C)NC(=O)C(CCCN)NC(=O)C(C(C)C)NC(=O)C2CCCN2C(=O)C(Cc2ccccc2)NC1=O (stereo not given),7.83% (active)
16,C[C@H]1c2cccc(O)c2C(O)=C2C(=O)[C@]3(O)C(O)=C(C(N)=O)C(=O)[C@@H](N(C)C)[C@@H]3[C@@H](O)[C@@H]21,31.2%
17,CC(=O)N1N=C(c2ccc3c(c2)OCO3)CC1c1c(C)nn(-c2ccccc2)c1N(C)Cc1ccccc1 (stereo not given),79.2%
18,CC(C)Sc1nc(-c2ccc(Br)cc2)c(C#N)c(N2CCCCC2)n1,96.2%
19,Cc1cnc2nc(-c3ccc(N(C)C)cc3)cn2c1,107%
20,CCCCCCCCCCNCCSS(=O)(=O)O,86.4%

# — PubChem BioAssay (NCI)
